Sampled rows, rich in hits. Any-hit rate of the full collection: about 10%.
PNC inhibitor = blocks assembly of the perinucleolar compartment; PC3M PTB-GFP, PNC prevalence imaging, 16 h; active compounds read low; activity change (PNC), negative = inhibition, % at 10 µM; 3.1% of 140,000 active;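 active = readout at or below -70, meaning at least 70% loss of cells showing the perinucleolar compartment, a nuclear body marking cancer cells; inconclusive = readout between -30 and a set limit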;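 note: plate controls were DMSO wells for no effect and camptothecin positive control wells for full effect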
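Compounds are pinned in duplicate onto adhered PC3M cells stably expressing GFP-tagged PTB and incubated 16 h at 37 C. Cells are then fixed, nuclei stained with Hoechst, and PNC-positive cells counted.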
HPGD inh = blocks human HPGD enzyme activity; P15428; purified HPGD, NADH fluorescence kinetic, PGE2 substrate; Potency, µM, without a hit: at the top dose activity change, negative = inhibition, hits mostly inhibitors; 4.3% of 150,000 active; AID 894; note: potency is the fitted concentration of half-maximal effect
Target sequence (P15428 whole entry, looked up): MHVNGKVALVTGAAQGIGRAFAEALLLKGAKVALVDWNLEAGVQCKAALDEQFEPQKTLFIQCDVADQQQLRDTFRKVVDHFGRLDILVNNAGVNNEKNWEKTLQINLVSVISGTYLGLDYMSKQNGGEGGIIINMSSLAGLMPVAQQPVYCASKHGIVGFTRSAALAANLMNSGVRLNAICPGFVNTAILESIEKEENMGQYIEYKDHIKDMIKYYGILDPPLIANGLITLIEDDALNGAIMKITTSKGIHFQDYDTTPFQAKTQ
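20 nM HPGD preincubated 15 min at room temperature with compound in 50 mM Tris-HCl pH 8, 0.01% Tween 20. Started with 1 mM NAD+ and 30 uM prostaglandin E2; NADH fluorescence (360/450 nm) read 5 times over 30-s intervals, last minus first.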
12-hLO inh = 12-hLO (ALOX12) enzyme inhibition; Potency, µM (titrated, usually from 57.1 µM), inactives show top-dose activity change, negative = inhibition, hits mostly inhibitors; purified 12-hLO, xylenol orange hydroperoxide absorbance; 0.12% of 150,000 active; P18054; AID 1452; active = well fitted inhibition curve with a large enough effect; inconclusive = small, poorly fitted or top-dose-only effect; note: potency is the fitted concentration of half-maximal effect; nearly all actives have a fitted effect of over 55% in size
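Xylenol orange chromogenic assay: hydroperoxide from 12hLO oxidises Fe(II), giving red-shifted Fe(III)-XO absorbance. Conditions: 150 nM enzyme, 40 uM arachidonic acid, 25 mM Hepes pH 7.0, 0.01% Triton X-100, 30 min, room temperature.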
ALDH1A1 inh = inhibitors of human aldehyde dehydrogenase 1A1; P00352; Purified ALDH1A1, NADH fluorescence, propionaldehyde substrate; Potency, µM (highest dose often 75.3 µM), for the others: at the top dose activity, negative = inhibition, actives largely listed as inhibitors; 7.3% of 220,000 active; AID 1030;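 note: potency is the fitted concentration of half-maximal effect; plate controls were no enzyme wells and a reference inhibitor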
LMNA splice mod = modulators of lamin A splicing; HeLa LMNA splicing GFP/RFP minigene ratio, 48 h; Potency, µM (highest dose often 46.1 µM), without a hit: at the top dose ratio change, negative = inhibition, hits mostly inhibitors; 0.01% of 200,000 active; active = well fitted inhibition curve with a large enough effect in the signal ratio, with a control signal flat, not every such curve was filed as active; inconclusive = small, poorly fitted or top-dose-only effect, or effect the other way, or a change in a side signal; the % refers to the signal ratio; note: potency is the fitted concentration of half-maximal effect
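S3 HeLa stable clones carrying a lamin A-EGFP splicing minigene plus DsRed2 were seeded at 600 cells/well in Opti-MEM with 2% FBS, pin-dosed and incubated 48 h at 37°C. Acumen cytometry (488 nm) gave the GFP/RFP total-intensity ratio.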
Numbers without * were called inactive; [ ] = remark or other dose. Unless noted, calls come from the whole dose curve; as a rule, active = well fitted inhibition curve with a large enough effect (not every such curve was filed as active); inconclusive = small, poorly fitted or top-dose-only effect, or another doubt; inactive = no such curve, though single readings can be large or run the other way. Unless noted, % is set by controls: 0 for no effect and ±100 for the full control effect.

What do the screens show for `O=C1CC2(CCCC2)CC(=O)N1CCCCNC[C@H]1COc2ccccc2O1`?
HPGD inh: -1.7%; 12-hLO inh: -0.2%; ALDH1A1 inh: 10µM*

How did Cc1ccc(-c2csc(N3N=C(c4ccccc4)/C(=C\c4ccc(N(C)C)cc4)C3=O)n2)cc1 do in these assays?
PNC inhibitor: 10.6; HPGD inh: -3.6%; 12-hLO inh: -8.0%; ALDH1A1 inh: 3.55µM*; LMNA splice mod: -6.1%

Results for Cc1cccc(N2C(=O)CC(N3CCOCC3)C2=O)c1 (centres undefined) ?
PNC inhibitor: 29.0; HPGD inh: 7.0%; 12-hLO inh: 2.4%; ALDH1A1 inh: inconclusive; LMNA splice mod: -2.7%

What do the screens show for `CCN(CC)S(=O)(=O)c1ccc(NS(=O)(=O)c2cccc(C)c2)cc1`?
PNC inhibitor: -24.3; HPGD inh: -3.9%; 12-hLO inh: -0.5%; ALDH1A1 inh: 3.3%; LMNA splice mod: -16.1%

What do the screens show for `CCCNC(=O)OC[C@H]1O[C@@H](CCO/N=C2/C[C@@H](O)[C@@H](O)[C@@H]3[C@@H]4C(=O)N(CC)C(=O)[C@H]4CC[C@@H]23)C=C[C@@H]1Oc1ccc(OC)cc1`?
ALDH1A1 inh: -11.4%[13.5 µM]

What do the screens show for `CCOc1ccc(NC(=O)CN2CCN(CC(=O)Nc3ccc(N(CC)CC)cc3)CC2)cc1`?
LMNA splice mod: 12.3%[46 µM]

How did O=C1CC(N2CCC(c3nc4ccccc4[nH]3)CC2)C(=O)N1c1cccc(F)c1 (centres undefined) do in these assays?
ALDH1A1 inh: 11.2µM*; LMNA splice mod: -6.0%[46 µM]

How did COc1ccc2[nH]cc(CCNc3ncncc3-c3ccc(C(=O)N(C)C)cc3)c2c1 do in these assays?
ALDH1A1 inh: 7.2%; LMNA splice mod: -11.9%

How did CCc1ccc(NC(=O)CCS(=O)(=O)c2ccc3c(c2)oc(=O)n3C)cc1 do in these assays?
LMNA splice mod: 10.0%[46 µM]

What do the screens show for `Cc1ccc(C(=O)NC(=S)Nc2ccccc2C(F)(F)F)cc1C`?
PNC inhibitor: 72.4; HPGD inh: -21.4%; 12-hLO inh: 22.4µM*; ALDH1A1 inh: 4.47µM*; LMNA splice mod: -2.6%[0.0737 µM]

Results for CC(Sc1nnc2ccc3ccccc3n12)C(=O)Nc1ccc(Cl)cc1 (centres undefined) ?
LMNA splice mod: 22.4%[46 µM]

What do the screens show for `CC1CCC(C(C)C)C2=C1C(C#N)(C#N)C(C#N)(C#N)C(c1ccccc1)N2` (centres undefined)?
PNC inhibitor: -8.2; HPGD inh: -13.4%; 12-hLO inh: -27.6%; ALDH1A1 inh: 10µM*; LMNA splice mod: inconclusive

How did COc1cccc(CN2CCN(S(=O)(=O)c3ccc(Br)cc3)CC2)c1 do in these assays?
PNC inhibitor: -2.4; HPGD inh: -4.2%; 12-hLO inh: -7.2%; ALDH1A1 inh: 0.0%; LMNA splice mod: inconclusive

What do the screens show for `O=C(OCc1nnc(-c2ccccc2)o1)c1ccco1`?
PNC inhibitor: -5.5; HPGD inh: 8.91µM*; 12-hLO inh: -2.0%; ALDH1A1 inh: inconclusive; LMNA splice mod: -0.5%

How did O=C(CCCSc1ccccc1)Nc1nc(-c2ccco2)c(-c2ccco2)s1 do in these assays?
PNC inhibitor: -24.4; HPGD inh: inconclusive; 12-hLO inh: -15.3%; ALDH1A1 inh: inconclusive; LMNA splice mod: -12.9%

What do the screens show for `O=C(NCCSc1ccccc1)c1ccccc1Cl`?
PNC inhibitor: 31.5; HPGD inh: 12.6µM*; 12-hLO inh: -0.6%; ALDH1A1 inh: -6.5%; LMNA splice mod: 4.0%
